Vaccinia mCherry = vaccinia inhibition (mCherry reporter). Vaccinia virus mCherry reporter infection, fluorescence. Potency, µM (highest dose often 36.5 µM), actives largely listed as inhibitors. 310,000 compounds, 0.63% hits. AID 720579; calls by dose curve; tested in A549 cells; note: nearly all actives have a fitted effect of over 35% in size
HCMV inh = human cytomegalovirus inhibition | HFF cells, HCMV-luciferase reporter, 72 h; hits give low values | activity change, negative = inhibition, % at 57.5 µM | 410,000 compounds, 4.5% hits | AID 1259415; in the data active = activity change below about -60%; inconclusive = no clear call, values can overlap the other calls; inactive = above about -39%
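HFF cells seeded 16 h at 37C, treated with compounds, infected with luciferase-reporter HCMV at MOI 1 PFU/cell; luciferase read at 72 h post infection, normalized to buffer-only and Salinomycin controls.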
LASV entry inh = inhibitors of Lassa virus binding or cell entry; Potency, µM (highest dose often 37.9 µM), most hits filed as inhibitors; Lassa virus pseudotype entry inhibition, cell reporter; 300,000 compounds, 1.2% hits; calls by dose curve; tested in HEK293 cells; note: nearly all actives have a fitted effect of over 50% in size
Vaccinia Venus = inhibitors of vaccinia virus (Venus reporter); AID 720580; 330,000 compounds, 0.46% hits; Vaccinia virus Venus reporter expression, fluorescence; Potency, µM (highest dose often 36.5 µM), actives largely listed as inhibitors; calls by dose curve; tested in A549 cells; note: nearly all actives have a fitted effect of over 30% in size
FMDV inh = foot and mouth disease virus antiviral activity; FMDV antiviral cell-based qHTS; Potency, µM (doses to about 57.9 µM), most hits filed as inhibitors; 410,000 compounds, 1.2% hits; AID 1159524; calls by dose curve; tested in HEK293T cells; note: read-out not given here; nearly all actives have a fitted effect of over 45% in size
Marburg entry inh = Marburg virus entry inhibition. 300,000 compounds, 1.8% hits. Potency, µM (doses to about 37.8 µM), hits mostly inhibitors. Marburg virus pseudotyped entry inhibition, cell reporter; calls by dose curve; tested in HEK293 cells
Hits are given with their value; n = inactive; u = inconclusive; x = not tested or not shown; + = active, no number. In the library only some 6.5% were active in any assay of this set; here they are far more common.

SMILES	Vaccinia mCherry	HCMV inh	LASV entry inh	Vaccinia Venus	FMDV inh	Marburg entry inh
CC(=O)Nc1ccc(S(=O)(=O)N2CCN(CCCOc3ccccc3Cl)CC2)cc1	x	-67	n	x	n	n
CC(=O)NN=C1CCC(c2ccccc2)CC1 (stereo not given)	n	n	n	n	n	n
COc1cc2c(cc1OC)C(C)N(C(=S)NC(=O)c1ccccc1)CC2 (stereo not given)	n	-61	n	n	u	n
COc1ccc(-c2nc(SCC(=O)N3CCC(C)CC3)n[nH]2)cc1	n	n	3.16µM	n	n	x
O=C(CSc1cn(CCNC(=O)c2c(F)cccc2F)c2ccccc12)Nc1ccc2c(c1)OCCO2	n	n	n	n	n	n
N#C/C(=C\C=C\c1ccccc1[N+](=O)[O-])C(=O)NC1CCCCC1	u	x	u	u	25µM	u
Cc1ccc(NC(=S)NCCc2ccccc2)c(C)c1	n	u	n	n	n	n
CCOC(=O)CSc1cccc2cccnc12	x	-87	n	u	u	u
C/C(=N\Nc1cc(N2CCOCC2)ncn1)c1ccccc1	x	n	x	x	n	x
CCOC(=O)C(C)/C(C)=N/NC(=O)c1cc2ccccc2cc1O (stereo not given)	n	-74	u	n	n	u
Cc1ccc(NC(=O)C(=O)NCC(c2cccnc2)N2CCN(Cc3ccccc3)CC2)cc1F (stereo not given)	n	n	n	n	u	x
COCc1ccc(CN2CCOc3c(cc(-c4cc(C)c5cccc(OC)c5n4)cc3OC)C2)o1	n	x	x	n	n	x
Cc1cccc(-n2c(O)c(C=Nc3cc(O)ccc3C)c3ccccc3c2=O)n1	n	u	n	n	n	u
Cc1ccc(CSc2nc3cccnc3n2Cc2ccc(C(=O)NCCc3cccs3)cc2)cc1	n	n	u	n	n	x
CN(C)C(=O)CCc1ccc2c3c([nH]c2c1)[C@]1(C)[C@@H](C(=O)N2CCCCC2)C[C@H](CC(=O)NCCN2CCOCC2)C(=O)N1CC3	x	n	x	n	n	n
COC(=O)[C@@H]1CCCN1Cc1ccc2c(c1)CN(Cc1ccc3c(c1)CCCN3C)CCO2	n	x	x	n	n	x
COc1cccc(/C=N/NC(=O)CSc2cccc3cccnc23)c1	x	-92	x	x	u	x
Cc1cccc(OCC(=O)Nc2ccc(O)c(-c3nc4ccccc4o3)c2)c1	n	x	x	n	x	x
O=c1[nH]c(=O)n([C@H]2C[C@@H](O)[C@@H](CO)O2)cc1C=CBr	x	x	n	x	x	n
Cc1ccc(CNC(=O)CCCc2ccccc2)cc1	n	n	x	n	n	n
O=C(Nc1ccc2oc(-c3cccnc3)nc2c1)c1ccc(-c2ccccc2)o1	n	-73	u	n	35µM	x
O=C1C(n2cccc2)c2ccccc2N1Cc1ccc(C(F)(F)F)cc1 (stereo not given)	x	n	x	x	x	x
COc1ccc(O)c(-c2c(-c3ccc(Cl)cc3)n[nH]c2C)c1	n	n	n	u	u	n
COC(=O)CC=C[C@@H](C)[C@@H](C=NO[C@H](C)c1cn([C@@H]2COC[C@@H]2O)nn1)N[S+](=O)([O-])c1ccc(C)cc1	x	x	x	x	x	n
Cc1cnc(C)c(-c2cccc3c2OC(CNC(=O)/C=C/c2ccc(F)c(F)c2)C3)n1 (stereo not given)	n	x	x	n	n	x
SMILES	Vaccinia mCherry	HCMV inh	LASV entry inh	Vaccinia Venus	FMDV inh	Marburg entry inh
Cc1ccc(NC(=O)COc2cccc(C)c2C)cc1S(=O)(=O)N1CCCCCC1	n	u	11µM	n	u	u
COC(=O)C1=C(C)N(CCC(C)O)C(=O)N(C(C)=O)C1c1ccccc1 (stereo not given)	x	x	u	x	x	n
C=C1CC(COc2cc(=O)oc3ccccc23)(c2ccccc2)OC1=O (stereo not given)	u	n	n	u	14.1µM	u
O=C(CCC1N=C2c3ccccc3N=C(SCc3cccc(Cl)c3)N2C1=O)N1CCN(c2ccccc2)CC1 (stereo not given)	8.91µM	n	n	u	u	u
Cc1cccc(C)c1NC(=O)CNC(=O)C12CC3CC(CC(O)(C3)C1)C2	n	-73	n	n	n	u
COc1ccc(/C=c2/sc3n(c2=O)C(c2ccccc2OC)C2=C(N=3)c3ccccc3CC2)cc1O (stereo not given)	x	-63.8	n	x	n	23.1µM
COc1ccc(C(=O)/C=C/c2cc(OC)c(O)c(OC)c2)c(F)c1	u	-96	13µM	n	u	u
Cc1ccc(COC(=O)c2cc(S(=O)(=O)N3CCCCC3)ccc2N2CCOCC2)cc1	n	n	7.08µM	n	u	u
O=C(CN1C(=O)/C(=C2\SC(=S)N(C3CCS(=O)(=O)C3)C2=O)c2ccccc21)Nc1ccc(F)cc1 (stereo not given)	n	u	n	n	13µM	n
CCn1c(=O)c2cc(C(=O)Nc3ccc(OC)cc3OC)sc2c2ccccc21	n	n	x	n	n	x
Cc1cccc(NC(=O)CCNS(=O)(=O)c2ccc3c(c2)CCN3C(=O)C2CC2)c1	n	n	n	n	n	x
CSc1ccc(CN(C)C(=O)c2cc(=O)[nH]c3ccccc23)cc1	n	n	n	n	2.82µM	n
COC(=O)C1(C(=O)OC)Cc2conc2[C@H]1c1ccccc1	x	x	x	x	x	n
CC1=CC[C@@H](COc2ccccc2)O[C@@]2(C1)C(=O)N(CC1CC1)c1ccccc12	x	x	x	x	x	n
CC1(C2CCN(Cc3c[nH]c4ccccc34)CC2)NC(=O)N(CCN2CCOCC2)C1=O (stereo not given)	n	x	x	n	n	x
C#CCOCCOCCOCCNc1nc(N2CCN(C(=O)CCCCCCCCCCNC(=O)[C@H]([C@@H](C)CC)n3cc(CCCCN=C(N)N)nn3)CC2)nc(N2CCN(C(=O)CCCCCCCCCCNC(=O)[C@H](CO)n3cc(CCCCCN)nn3)CC2)n1	u	x	x	7.1µM	u	x
CCOC(=O)[C@H]1[C@H]2COc3ccc(Cl)cc3[C@@H]2N2C(=O)c3cc(Cl)ccc3NC(=O)[C@@]12C	n	n	x	n	u	x
O=C(Nc1ccc(NC(=S)NC(=O)c2ccco2)cc1)c1ccc(Br)cc1	n	-77.6	x	n	n	x
CCCCN1CC(COCc2ccccc2)Oc2cccc(Oc3ccc(SC)c(C)c3)c2S1(=O)=O (stereo not given)	x	-80.0	x	x	x	x
CC1CCCCN1C(=O)c1cnn2c1NC(=C1CC1)C=C2C(F)F (stereo not given)	n	x	x	n	x	x
CCc1nc(Nc2ccc(OC)c(OC)c2)c2nnn(Cc3ccccc3Cl)c2n1	x	u	u	u	25µM	u
CN1C(=O)NC(=O)/C(=C\C=C\c2ccccc2[N+](=O)[O-])C1=O	n	-99	u	n	u	u
Cc1nnc(NC(=O)c2nc(S(=O)(=O)Cc3ccccc3C)ncc2Cl)s1	x	-102.1	x	x	25.1µM	x
COc1ccc2oc(=O)c(-c3csc(Nc4ccc(O)cc4)n3)cc2c1	u	u	10µM	u	u	u
O=C(COc1ccc2c(-c3ccccc3)cc(=O)oc2c1)N[C@@H](Cc1c[nH]c2ccc(O)cc12)C(=O)O	n	n	x	n	n	x
SMILES	Vaccinia mCherry	HCMV inh	LASV entry inh	Vaccinia Venus	FMDV inh	Marburg entry inh
CC1CCCN(CCCNC(=O)c2ccc3c(c2)N(Cc2ccc(Cl)cc2)C(=O)c2ccccc2S3(=O)=O)C1 (stereo not given)	n	-100	u	n	n	u
CCOC(=O)C1=CCN(S(=O)(=O)c2ccc(Cl)cc2)C1c1ccc(Cl)c(Cl)c1 (stereo not given)	x	n	x	x	x	x
CCOc1ccc(N2C(=O)/C(=C/c3ccc(C)o3)C(=O)NC2=S)cc1	x	n	x	x	40µM	x
COc1ccc(C(=O)N2CCN(c3ccc(NC(=O)c4cccs4)cc3)CC2)cc1	n	-68	n	n	u	n
CC(C)c1ccc(NC(=O)c2ccc3oc(=O)c(S(=O)(=O)c4ccc(F)cc4)cc3c2)cc1	n	n	n	n	u	u
O=C(Nc1cc(-c2ccc(F)c(F)c2)no1)c1ccccc1F	n	n	n	n	n	u
